Laboratory results reported in PubChem BioAssay AID757 (NMMLSC, 2007).
In all, about 190,000 compounds went through this assay and about 520 (0.27%) were called active. About 2% were inconclusive and are not listed. The sample holds actives, similar compounds and a random draw of the others, so the mix is not that of the screen. Values without a mark were called inactive.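 The calls were made as follows: active = GTP binding activity at least 20 points away from the 100% control level, either lower or higher; inconclusive = compound flagged as likely green fluorescent, judged across all proteins; inactive = the rest.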

What follows are molecules tested against Ras-related C3 botulinum toxin substrate 1 (Homo sapiens) (UniProt P63000) (assay: wildtype Rac1 GTP binding modulators, primary screen, biochemical, GST-Rac1 beads, flow cytometry, multiplex (AID 757)). Conditions: fluorescent GTP binding, at 10 µM, actives lie on both sides, 0 = cold GTP competed, 100 = untreated.

Compound	GTP binding activity (% of control)
COc1ccc(-n2c(O)c(C=NCC(c3ccco3)N3CCCC3)c3ccccc3c2=O)cc1OC (centres undefined)	102%
O=S(=O)(NCc1ccccc1)c1ccc(S(=O)(=O)N2CCCC2)cc1	102%
CSCC(NS(=O)(=O)c1ccc(C)cc1)C(=O)O (centres undefined)	104%
O=C(CSc1ccsc1[N+](=O)[O-])N1CCCCC1	102%
COc1ccc(C)cc1NC(=S)Nc1ccccc1SC	100%
O=C(/C=C/c1ccccc1Cl)Nc1ccc(S(=O)(=O)Nc2ncccn2)cc1	100%
CN(C)S(=O)(=O)c1ccc(NC(=O)N2CCOCC2)cc1	100%
O=C(NCCCn1ccnc1)C(=O)c1cn(CC(=O)N2CCCCCC2)c2ccccc12	100%
CC1CC1C(=O)OCC(=O)c1c(N)n(C)c(=O)n(C)c1=O (centres undefined)	92%
CCc1ccc(C(=O)OCC(=O)NCC(F)(F)F)cc1	98%
CCCCNC(=O)C1(c2ccc(OC)cc2)CCOCC1	108%
COc1cccc(NC(=O)c2ccc(S(=O)(=O)N(C)C)cc2)c1	104%
CCOc1ccc(-n2cnnn2)cc1S(=O)(=O)N1CCC(C)CC1C (centres undefined)	97%
CN1C(=O)/C(=C/c2ccc(C(=O)NC3CCCC3)cc2)Oc2ccccc21	99%
Cc1cccc(NC(=S)NC23CN4CN(CN(C4)C2)C3)c1	99%
COc1cc(/C=N/NC(=S)Nc2cccnc2)cc(OC)c1O	77% (active)
COc1cc(C(=S)NCc2ccccc2)cc(Br)c1O	79% (active)
CN(Cc1ccccn1)Cc1nc(-c2ccc(Cl)cc2)no1	101%
COc1ccc(/C=C/C(=O)Nc2cccnc2)cc1OC	98%
CCOC(=O)N1CCN(Cc2nc(Cc3cccc(C(F)(F)F)c3)no2)CC1	99%
O=C(c1ccc(F)cc1)N1CCCC(c2nc(-c3cccs3)no2)C1 (centres undefined)	99%
O=C1c2oc3ccccc3c(=O)c2C(c2cccc(O)c2)N1c1ccccn1 (centres undefined)	106%

Compound	GTP binding activity (% of control)
Cc1cc(NC(=O)CN2C(=O)NC(CCc3ccccc3)C2=O)no1 (centres undefined)	100%
Cn1ncc(N2CCN(S(=O)(=O)c3ccc(Br)cc3)CC2)c(Cl)c1=O	99%
CC(C)CCN1CCN(C/C=C/c2ccco2)CC1CCO (centres undefined)	94%
CCC/C(O)=C1\C(=O)CC(C)(C)CC1=Nc1ccccc1OC	125% [activator] (active)
Cc1ccc(C(=O)CS(C)(=O)=O)cc1	101%
CC(C)OC(=O)Cn1nc(C(F)(F)F)c2c1CCCC2	93%
COc1ccc(Br)cc1/C=N/Nc1ccc(Cl)c(C(=O)O)c1	93%
O=C(NNC(=O)c1ccc(Cl)cc1Cl)c1cccs1	96%
Cc1cccc(NC(=O)c2cccc(C(F)(F)F)c2)c1	98%
CC(=O)Nc1ccc(S(=O)(=O)NC2(C(F)(F)F)C(=O)NC(C)=C2C#N)cc1 (centres undefined)	105%
Cc1ccc(Nc2c(F)c(F)c(F)c(F)c2C(=O)O)c(C)c1	154% [activator] (active)
O=C(CNC1CCCCC1)NCC1(c2ccccc2)CCCC1	98%
COc1cc(/C=N/Nc2ccc(C)cc2)cc(Br)c1O	97%
CN(c1ccc(OCC(=O)OCC(=O)Nc2cccc([N+](=O)[O-])c2)cc1)S(=O)(=O)c1ccc(F)cc1	101%
COc1cc(C=O)c(Br)cc1OCC(=O)NCc1ccccc1	97%
COc1ccc(OC)c(NC(=O)CN(Cc2ccc(Cl)cc2)S(C)(=O)=O)c1	97%
Cc1ccc(NC(=S)NC(=O)c2ccc(-c3ccccc3)cc2)c(C)c1	99%
CCOC(=O)c1sc2nc(C)nc(Nc3ccc(OC)c(OC)c3)c2c1C	89%
COc1ccc(C2(CNC(=O)C(c3ccccc3)c3ccccc3)CCOCC2)cc1OC	123% [activator] (active)
Cc1cc(C)c2c(NC(=O)C3CC3)nn(C)c2n1	98%
COc1ccc(/C=N/NC(=O)CNC(=O)c2ccc(S(=O)(=O)N3CCCC3)cc2)c(OC)c1	98%
CC(=O)c1cc(C#N)c(N2CCCCC2)nc1C	97%

Compound	GTP binding activity (% of control)
Nc1ccc(-c2sc(N)nc2-c2ccccc2)cc1	98%
COc1cccc(OCCCN2CCCCCC2)c1	95%
O=C(NCC(=O)N(CC1CCCO1)C(C(=O)NC1CCCCC1)c1ccccc1)c1ccco1 (centres undefined)	103%
CCOC(=O)CCCN1CC(O)=C(c2nc3ccccc3s2)C1=N	102%
COc1ccc(C2(CNC(=O)Cc3ccc(OC)c(OC)c3)CCCC2)cc1	97%
CCOc1ccc(S(=O)(=O)Nc2nccs2)cc1	94%
Cc1cc(C)nc(/N=C2\NC(=O)CC(C(=O)O)N2c2ccc(Cl)cc2Cl)n1 (centres undefined)	96%
CCOC(=O)c1sc(-c2cccc([N+](=O)[O-])c2)cc1N	101%
O=C(c1ccc(N2CCOCC2)c([N+](=O)[O-])c1)N1CCN(S(=O)(=O)c2cccs2)CC1	96%
O=C(O)COc1ccc(/C=N/O)cc1Br	92%
O=C(CCC(=O)NNc1nc2ccccc2c2nc(-c3ccccc3)nn12)NCCCN1CCCC1=O	96%
O=c1/c(=C/c2ccc(CNS(=O)(=O)c3ccccc3)o2)sc2n1CCN=2	64% (active)
CC(=O)Cn1ncc(N2CCOCC2)c(Br)c1=O	95%
Cc1ccc(OCC(=O)NC(C)c2ccccc2)c([N+](=O)[O-])n1 (centres undefined)	98%
COCCN1C(=O)c2oc3c(C)cc(C)cc3c(=O)c2C1c1cccc(O)c1 (centres undefined)	104%
Oc1ccccc1C=NC1CCCCC1N=Cc1ccccc1O (centres undefined)	100%
COc1cc2c(cc1OC)CC1(CCCCC1)N=C2	102%
COC(=O)c1c(C(=O)OC)c(-c2cccc(C)c2)n2c1CS(=O)C2 (centres undefined)	95%
O=C(NCc1ccco1)c1nn2cccnc2c1Cl	99%
CCCSc1nc2[nH]ncc2c(=O)[nH]1	100%
